# In PubChem BioAssay (NCATS):
# Several values for one entry are separate records, joined by “and”; a condition that tells them apart may be missing. Identical values can stand only once. Results filed as inconclusive are left out. Entries that show only a call come without a potency. Activity calls are given as the source filed them. Unless noted, calls come from the whole dose curve; as a rule, active = well fitted curve in the direction sought with a large enough effect; inconclusive = small, poorly fitted or top-dose-only effect, or another doubt; inactive = no such curve, though single readings can be large; an effect the other way counts as inactive or inconclusive.
# Assays:
# [1] = AP1 Signaling Pathway (AID 357; active = well fitted curve in either direction with a large enough effect, not every such curve was filed as active;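 note: ME-180 reporter cells stimulated with EGF at its EC50 level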)
# In short: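 Cells are seeded overnight, exposed to compound titrations and an EC50 level of EGF for 5 hours at 37 °C, then loaded with CCF4 dye for 2.5 hours. Beta-lactamase activity under the AP-1 element is read as a blue/green ratio.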
# [2] = Stat Signaling Pathway (AID 446; active = well fitted curve in either direction with a large enough effect, not every such curve was filed as active;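 note: ME-180 cervical cancer cells given 40 pM IL-6 alongside compound; SIE-controlled beta-lactamase reporter measured as 460/530 nm FRET emission ratio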)
# In short: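 Screening format detects activators and inhibitors alike: ME-180 SIE-bla cells stimulated at 40 pM IL-6 for 5 hrs with compound, then dual-emission beta-lactamase read at 405 nm excitation.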
# [3] = target: Glucocorticoid receptor (Homo sapiens) (UniProt P04150); assay: GR-EFC Redistribution (AID 451; calls by dose curve; note: potency is the fitted concentration of half-maximal effect); conditions: CHO-K1 GR-EFC translocation, beta-gal luminescence, 2 h
# In short: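 CHO-K1 cells stably expressing nuclear-localized β-gal enzyme acceptor and GR fused C-terminally to the enzyme donor fragment; ligand-driven nuclear translocation restores β-gal by complementation. Compounds titrated up to 46 uM final, 2 h at 37 °C; luminescence read.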
# [4] = target: Mitogen-activated protein kinase 10 (Mus musculus) (UniProt Q61831); assay: JNK3 AlphaScreen Assay (AID 530; active = well fitted curve in either direction with a large enough effect, not every such curve was filed as active;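 note: kinase came from lysate of stimulated human HepG2 cells; signal reports phosphorylation of biotinylated GST-cJun 1-79 at Ser73 with 10 µM ATP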)
# In short: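 Inhibitors reduce antibody binding to phosphorylated biotin-cJun, lowering AlphaScreen luminescence. Lysates from HepG2 cells pre-activated by IL-1beta plus TNF-alpha supplied JNK3; compounds were titrated.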
# [5] = target: 3',5'-cyclic-AMP phosphodiesterase 4B (Homo sapiens) (UniProt Q07343); assay: qHTS Assay for Inhibitors of PDE-IV (AID 607; active = well fitted activation curve with a large enough effect in the main read-out, with a control signal flat, not every such curve was filed as active)
# In short: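 The readout is membrane depolarisation from a cAMP-sensing CNG channel, detected with a potential dye at ex 535/em 590. Cells were HEK293-derived (endogenous PDE-IV) at 1000 cells/well, titrated up to 22.9 uM final.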
# [6] = qHTS Assay for Lipid Storage Modulators (AID 1519; calls by dose curve); conditions: Drosophila S3 cells, BODIPY lipid droplet/cell ratio, laser cytometry, cells loaded with oleic acid
# In short: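 Cells seeded at 5,000 per well were treated with compounds over a concentration series and loaded with oleic acid (400 uM, as added). Lipid droplet fluorescence (488 nm excitation, 500-530 nm channel) was read by laser-scanning cytometry and normalized to 20 uM Triacsin C.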
# [7] = Primary qHTS for small molecule stabilizers of the endoplasmic reticulum resident proteome: Secreted ER Calcium Modulated Protein (SERCaMP) assay (AID 1508630)
# In short: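 GLuc-SERCaMP-expressing SH-SY5Y cells, pretreated 16 h with compound, are challenged with thapsigargin to empty ER calcium stores; after 4 h, coelenterazine is added directly to the medium and luminescence is imaged.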
# [8] = target: DNA repair nuclease/redox regulator APEX1 (Homo sapiens) (UniProt P27695); assay: qHTS Validation Assay for Inhibitors of the Human Apurinic/apyrimidinic Endonuclease 1 (APE1) (AID 1705;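 note: TAMRA fluorescence gain over two minutes as APE1 cuts a quenched THF abasic duplex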)
# In short: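 Endonuclease activity of human APE1 is followed as dequenching when the enzyme incises a tetrahydrofuran abasic site in a short duplex labelled 5'-TAMRA/3'-BHQ-2 (50 nM final), after 15 min enzyme–compound preincubation at room temperature.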
# [9] = target: ATP-dependent DNA helicase Q1 (Homo sapiens) (UniProt P46063); assay: qHTS Validation Assay for Inhibitors of RecQ-Like Dna Helicase 1 (RECQ1) (AID 2353)
# In short: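 50 nM RECQ1T1 preincubated 15 min with compound in Tris pH 8.0 buffer with MgCl2, DTT, Tween-20 and 2.5 ug/ml poly(dI-dC); started with 200 nM TAMRA/BHQ-2 forked duplex and 2 mM ATP. Unwinding read as fluorescence (525/598 nm), two reads 2 h apart.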
# [10] = target: Ubiquitin carboxyl-terminal hydrolase 1 (Homo sapiens) (UniProt O94782); assay: Inhibitors of USP1/UAF1: Pilot qHTS (AID 504865);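 note: rhodamine fluorescence freed from ubiquitin-rhodamine substrate followed over time; top concentration of the series differs between compounds; nearly all actives have a fitted effect of over 35% in size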
# In short: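 Kinetic fluorescence assay: 1nM USP1/UAF1, 15 min compound preincubation, then 150nM Ub-Rho; 480/540 nm.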
# [11] = qHTS profiling for inhibitors of Plasmodium falciparum proliferation (AID 504749); note: nearly all actives have a fitted effect of over 60% in size; conditions: P. falciparum in erythrocytes, SYBR Green DNA, 72 h, at 28.7 µM (top of the series)
# In short: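 Parasite proliferation within erythrocytes, 72 h exposure. Endpoint: SYBR Green I fluorescence after overnight lysis at room temperature. Controls: 0.29 uM artemisinin, DMSO.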
# [12] = target: Cytochrome P450 3A4 (Homo sapiens) (UniProt P08684); assay: qHTS Assay for Activators of Cytochrome P450 3A4 (AID 885); note: nearly all actives have a fitted effect of over 65% in size; note: potency is the fitted concentration of half-maximal effect
# In short: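 Steps: enzyme/substrate mix dispensed; compound added, 10 min RT; NADPH regeneration solution added, 60 min RT; luciferin detection buffer stops reaction; 20 min later luminescence measured.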
# [13] = Confirmation and Secondary Assay for Modulators of Hemoglobin Beta Chain Splicing at IVS2 654 locus (AID 910);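 note: per-well total GFP intensity by laser scanning cytometry after 2-day treatment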
# In short: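 HeLa cells stably carrying EGFP interrupted by mutant beta-globin IVS2-654 intron (CMV-driven) were treated with compound for 2 days at 37C; corrected splicing was scored as total peak GFP intensity per well (488 nm excitation, 500-520 nm emission).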
# [14] = Confirmation and Secondary Assay for Modulators of Hemoglobin Beta Chain Splicing at IVS2 705 locus (AID 930);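 note: HeLa cells stably expressing the EGFP-705 splicing reporter; GFP fluorescence per well restored by corrected splicing of the IVS2-705 intron in EGFP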
# In short: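 Fluorescence gain (488 nm laser, 500-520 nm PMT) reflects restored correct splicing of a mutant IVS2-705 intron inside EGFP in stably transfected HeLa cells after 2-day compound treatment.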
# [15] = target: Cytochrome P450 3A4 (Homo sapiens) (UniProt P08684); assay: qHTS Assay for Inhibitors and Substrates of Cytochrome P450 3A4 (AID 884); note: nearly all actives have a fitted effect of over 50% in size; note: potency is the fitted concentration of half-maximal effect
# In short: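 20 nM human CYP3A4 with 25 uM Luciferin-PPXE (at KM) in 200 mM KPO4, preincubated 10 min with compound; NADPH regeneration started a 60 min RT reaction. Luciferin detected by luminescence, normalized to 57 uM ketoconazole as full inhibition.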
# [16] = target: Lysosomal acid glucosylceramidase (Homo sapiens) (UniProt P04062); assay: Glucocerebrosidase-p2 (AID 348; in the data active = potency below about 10 µM; note: potency is the fitted concentration of half-maximal effect); conditions: purified GBA, blue fluorogenic substrate, 40 min
# In short: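 Compounds titrated from 0.6 nM upwards against 0.2 nM enzyme in pH 5.9 citric acid/KH2PO4, taurocholate, tween-20; blue fluorogenic substrate 80 uM, 40 min room temperature, stopped and read Ex 365/Em 440 for AC50.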
# [17] = NFAT Signaling Pathway (AID 444; active = well fitted curve in either direction with a large enough effect, not every such curve was filed as active;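 note: carbachol stimulus at about its EC50 of 1 µM final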); conditions: Jurkat NFAT-bla M1, carbachol, beta-lactamase ratio, 5 h; at 7.69 µM (top of the series)
# In short: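 Jurkat cells carrying an NFAT-driven β-lactamase reporter and co-transfected muscarinic M1 receptor were treated with compound plus carbachol (1 uM final, an EC50 level) for 5 h at 37 °C. CCF4 loading followed for 1 h at RT; 460/530 nm ratio gave %activity.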
# [18] = target: Cytochrome P450 1A2 (Homo sapiens) (UniProt P05177); assay: p450-cyp1a2 (AID 410; calls by dose curve)
# In short: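 Luminescent readout of luciferin formed from Luciferin-ME by human CYP1A2; data normalized against complete inhibition by 57 uM furafylline. Enzyme 20nM, substrate 100uM at Km, 100mM KPO4 buffer, 60 min reaction at room temperature.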
# [19] = target: Voltage-gated inwardly rectifying potassium channel KCNH2 (Homo sapiens) (UniProt Q12809); assay: qHTS Assay for Small Molecule Inhibitors of the Human hERG Channel Activity (AID 588834);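 note: top concentration of the series differs between compounds; lower thallium flux fluorescence means stronger hERG block; nearly all actives have a fitted effect of over 50% in size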
# In short: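 Measured: FluxOR fluorescence after thallium stimulation in U2OS cells transduced with hERG by baculovirus. Compounds pre-incubated around 10 min; medium Opti-MEM with 2% FCS. AC50 from Hill equation.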
# [20] = measured here: cell count channel max response
# [21] = measured here: lipid channel max response
# Chain of Cytochrome P450 3A4 (Homo sapiens) (P08684 whole entry, looked up): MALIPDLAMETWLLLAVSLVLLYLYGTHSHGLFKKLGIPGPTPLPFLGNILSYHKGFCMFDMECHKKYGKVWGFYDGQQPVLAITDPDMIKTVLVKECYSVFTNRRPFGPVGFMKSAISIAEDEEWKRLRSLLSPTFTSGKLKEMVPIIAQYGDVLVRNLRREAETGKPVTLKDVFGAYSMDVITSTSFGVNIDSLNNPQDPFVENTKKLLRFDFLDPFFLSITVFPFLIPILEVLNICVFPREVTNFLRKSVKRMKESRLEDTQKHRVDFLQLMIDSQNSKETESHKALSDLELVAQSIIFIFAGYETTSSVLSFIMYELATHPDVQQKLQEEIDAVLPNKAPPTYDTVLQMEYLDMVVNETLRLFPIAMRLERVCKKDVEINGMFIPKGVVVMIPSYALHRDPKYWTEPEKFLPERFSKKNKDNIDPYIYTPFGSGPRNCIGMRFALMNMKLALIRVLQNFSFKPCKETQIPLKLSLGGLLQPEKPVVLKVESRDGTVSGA
# Chain of Ubiquitin carboxyl-terminal hydrolase 1 (Homo sapiens) (O94782 whole entry, looked up): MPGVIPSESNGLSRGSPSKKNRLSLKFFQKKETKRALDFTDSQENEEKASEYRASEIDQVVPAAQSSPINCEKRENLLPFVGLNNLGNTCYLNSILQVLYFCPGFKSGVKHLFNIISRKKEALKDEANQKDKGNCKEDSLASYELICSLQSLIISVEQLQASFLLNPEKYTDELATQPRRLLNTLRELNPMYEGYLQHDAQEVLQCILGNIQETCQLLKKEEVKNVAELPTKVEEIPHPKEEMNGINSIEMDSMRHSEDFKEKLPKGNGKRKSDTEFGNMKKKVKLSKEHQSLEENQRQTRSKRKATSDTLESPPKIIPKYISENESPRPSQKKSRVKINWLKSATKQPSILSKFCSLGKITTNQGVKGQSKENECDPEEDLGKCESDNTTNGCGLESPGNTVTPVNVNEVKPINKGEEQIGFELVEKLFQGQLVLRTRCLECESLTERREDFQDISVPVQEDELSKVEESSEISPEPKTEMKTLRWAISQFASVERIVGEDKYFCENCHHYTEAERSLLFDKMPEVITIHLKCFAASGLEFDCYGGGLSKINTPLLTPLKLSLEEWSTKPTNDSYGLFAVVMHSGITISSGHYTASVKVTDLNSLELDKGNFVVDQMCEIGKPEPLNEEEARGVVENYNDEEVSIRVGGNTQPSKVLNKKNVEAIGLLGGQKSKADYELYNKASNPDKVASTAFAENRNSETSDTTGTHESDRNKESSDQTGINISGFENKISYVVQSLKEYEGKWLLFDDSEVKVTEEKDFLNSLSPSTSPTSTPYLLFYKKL
# Chain of Cytochrome P450 1A2 (Homo sapiens) (P05177 whole entry, looked up): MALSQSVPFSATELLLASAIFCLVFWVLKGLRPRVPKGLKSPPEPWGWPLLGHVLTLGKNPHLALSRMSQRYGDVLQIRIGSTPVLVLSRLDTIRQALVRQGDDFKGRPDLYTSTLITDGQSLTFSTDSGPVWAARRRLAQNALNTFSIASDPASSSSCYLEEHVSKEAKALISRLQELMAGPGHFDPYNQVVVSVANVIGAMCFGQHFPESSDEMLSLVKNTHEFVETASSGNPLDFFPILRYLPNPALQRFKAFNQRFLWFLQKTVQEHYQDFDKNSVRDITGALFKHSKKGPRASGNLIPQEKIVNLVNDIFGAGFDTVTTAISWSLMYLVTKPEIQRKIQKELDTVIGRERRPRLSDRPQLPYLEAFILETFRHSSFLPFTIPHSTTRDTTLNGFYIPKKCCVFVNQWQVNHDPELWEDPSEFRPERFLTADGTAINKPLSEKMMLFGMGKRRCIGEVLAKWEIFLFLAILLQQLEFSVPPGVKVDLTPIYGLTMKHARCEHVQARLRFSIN
# Chain of 3',5'-cyclic-AMP phosphodiesterase 4B (Homo sapiens) (Q07343 whole entry, looked up): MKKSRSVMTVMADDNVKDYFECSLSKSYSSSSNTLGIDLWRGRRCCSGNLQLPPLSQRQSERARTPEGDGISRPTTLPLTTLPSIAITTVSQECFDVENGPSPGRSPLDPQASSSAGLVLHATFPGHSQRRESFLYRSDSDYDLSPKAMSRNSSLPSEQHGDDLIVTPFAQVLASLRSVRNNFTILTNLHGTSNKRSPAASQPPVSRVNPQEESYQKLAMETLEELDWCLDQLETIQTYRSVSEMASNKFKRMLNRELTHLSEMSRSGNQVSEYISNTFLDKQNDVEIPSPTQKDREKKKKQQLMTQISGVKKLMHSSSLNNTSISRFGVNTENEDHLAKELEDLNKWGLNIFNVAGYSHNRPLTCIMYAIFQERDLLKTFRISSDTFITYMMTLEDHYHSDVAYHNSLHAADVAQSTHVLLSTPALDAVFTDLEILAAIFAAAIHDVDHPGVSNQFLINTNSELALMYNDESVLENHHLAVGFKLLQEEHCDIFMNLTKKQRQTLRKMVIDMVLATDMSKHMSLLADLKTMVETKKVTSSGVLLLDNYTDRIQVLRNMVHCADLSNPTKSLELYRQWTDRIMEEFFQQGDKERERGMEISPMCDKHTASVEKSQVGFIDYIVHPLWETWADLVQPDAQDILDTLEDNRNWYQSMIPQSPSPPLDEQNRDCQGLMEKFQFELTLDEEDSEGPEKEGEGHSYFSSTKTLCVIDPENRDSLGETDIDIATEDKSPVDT
# Chain of Glucocorticoid receptor (Homo sapiens) (P04150 whole entry, looked up, the tested form may be a part): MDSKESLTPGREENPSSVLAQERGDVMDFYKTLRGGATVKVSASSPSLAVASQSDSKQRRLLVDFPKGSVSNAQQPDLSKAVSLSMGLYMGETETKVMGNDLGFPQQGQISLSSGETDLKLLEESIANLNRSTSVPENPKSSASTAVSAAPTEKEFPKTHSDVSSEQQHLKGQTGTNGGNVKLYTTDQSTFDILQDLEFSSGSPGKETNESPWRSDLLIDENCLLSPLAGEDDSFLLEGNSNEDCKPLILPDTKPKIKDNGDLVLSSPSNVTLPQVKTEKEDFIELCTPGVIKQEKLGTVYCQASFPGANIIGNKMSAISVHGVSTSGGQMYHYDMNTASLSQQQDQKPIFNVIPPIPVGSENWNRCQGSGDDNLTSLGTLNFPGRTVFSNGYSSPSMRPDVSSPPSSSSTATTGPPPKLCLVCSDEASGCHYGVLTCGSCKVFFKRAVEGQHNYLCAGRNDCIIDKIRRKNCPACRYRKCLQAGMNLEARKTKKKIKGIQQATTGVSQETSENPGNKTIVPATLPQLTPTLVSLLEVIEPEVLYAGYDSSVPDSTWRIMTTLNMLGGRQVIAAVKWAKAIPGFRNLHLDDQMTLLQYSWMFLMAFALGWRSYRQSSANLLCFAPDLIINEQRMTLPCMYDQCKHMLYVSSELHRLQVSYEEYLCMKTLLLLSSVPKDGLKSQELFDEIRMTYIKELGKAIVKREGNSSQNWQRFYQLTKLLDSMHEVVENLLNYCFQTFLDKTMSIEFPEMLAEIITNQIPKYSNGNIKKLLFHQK
# Chain of ATP-dependent DNA helicase Q1 (Homo sapiens) (P46063 whole entry, looked up): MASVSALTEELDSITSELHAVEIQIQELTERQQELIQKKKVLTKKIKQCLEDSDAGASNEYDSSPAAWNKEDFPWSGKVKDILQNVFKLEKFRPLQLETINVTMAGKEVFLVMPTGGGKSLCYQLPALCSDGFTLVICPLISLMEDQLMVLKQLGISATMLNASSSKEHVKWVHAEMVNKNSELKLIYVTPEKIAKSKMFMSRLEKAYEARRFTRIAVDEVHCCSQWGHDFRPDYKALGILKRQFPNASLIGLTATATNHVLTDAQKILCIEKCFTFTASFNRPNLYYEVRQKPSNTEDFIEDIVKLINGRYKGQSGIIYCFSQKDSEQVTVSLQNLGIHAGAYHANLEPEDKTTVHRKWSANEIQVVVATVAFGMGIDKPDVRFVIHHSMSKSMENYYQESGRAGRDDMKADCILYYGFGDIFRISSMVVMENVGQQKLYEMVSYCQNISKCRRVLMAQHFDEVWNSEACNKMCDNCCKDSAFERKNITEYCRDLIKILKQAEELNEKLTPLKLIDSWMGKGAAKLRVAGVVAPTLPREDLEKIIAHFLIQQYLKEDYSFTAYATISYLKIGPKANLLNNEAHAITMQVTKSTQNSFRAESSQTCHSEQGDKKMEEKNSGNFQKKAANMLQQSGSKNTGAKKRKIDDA
# Chain of DNA repair nuclease/redox regulator APEX1 (Homo sapiens) (P27695 whole entry, looked up): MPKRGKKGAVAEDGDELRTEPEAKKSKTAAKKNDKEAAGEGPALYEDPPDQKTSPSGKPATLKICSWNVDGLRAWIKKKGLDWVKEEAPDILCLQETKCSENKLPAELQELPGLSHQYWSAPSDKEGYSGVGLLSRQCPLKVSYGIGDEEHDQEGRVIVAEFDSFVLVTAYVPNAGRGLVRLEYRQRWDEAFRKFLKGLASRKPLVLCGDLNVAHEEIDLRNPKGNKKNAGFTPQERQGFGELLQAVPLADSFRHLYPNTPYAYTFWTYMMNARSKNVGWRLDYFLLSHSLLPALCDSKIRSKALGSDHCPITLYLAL
# Chain of Lysosomal acid glucosylceramidase (Homo sapiens) (P04062 whole entry, looked up): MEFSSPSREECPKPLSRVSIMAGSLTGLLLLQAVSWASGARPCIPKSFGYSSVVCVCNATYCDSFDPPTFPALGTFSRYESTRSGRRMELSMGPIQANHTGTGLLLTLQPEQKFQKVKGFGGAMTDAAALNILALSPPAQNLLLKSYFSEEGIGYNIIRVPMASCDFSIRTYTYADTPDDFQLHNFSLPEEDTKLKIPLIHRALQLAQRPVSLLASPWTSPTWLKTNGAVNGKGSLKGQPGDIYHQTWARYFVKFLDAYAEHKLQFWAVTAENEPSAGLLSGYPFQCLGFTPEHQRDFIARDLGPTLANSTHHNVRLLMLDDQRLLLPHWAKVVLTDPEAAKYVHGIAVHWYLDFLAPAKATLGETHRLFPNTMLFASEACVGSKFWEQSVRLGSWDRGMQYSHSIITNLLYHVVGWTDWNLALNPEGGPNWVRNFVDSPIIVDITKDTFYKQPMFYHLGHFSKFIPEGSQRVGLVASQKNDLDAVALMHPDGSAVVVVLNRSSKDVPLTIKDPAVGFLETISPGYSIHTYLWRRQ
smiles,measurement,setting,value
CN1CCCC2(CCN(C(=O)c3ccco3)CC2)C1,outcome,[1],inactive
same,outcome,[2],inactive
same,Potency,[3],> 46 µM (inactive)
same,outcome,[4],inactive
same,Potency,[5],inactive
same,"activity change, negative = inhibition",[6]; at 57.5 µM (top of the series),-2.44% (inactive)
same,max response,[6]; [20],-24.9%
same,max response,[6]; [21],-25.6%
same,outcome,[7],inactive
C[C@]12CC[C@H](O)CC1=CCC1C2CC[C@]2(C)C(=O)CC[C@@H]12 (some centres undefined),"activity change, negative = inhibition",[6]; at 57.5 µM (top of the series),0.778% (inactive)
same,max response,[6]; [20],-17.2%
same,max response,[6]; [21],-14.9%
same,Potency,[8],inactive
same,outcome,[9],inactive
same,Potency,[10],inactive
same,"activity, negative = inhibition",[11]; parasite line A,7.06% (inactive)
same,"activity, negative = inhibition",[11]; parasite line B,19% (inactive)
O=C1c2ccccc2-c2cccc3cccc1c23,Potency,[12],inactive
same,Potency,[13],inactive
same,Potency,[14],inactive
same,"activity change, negative = inhibition",[6]; at 57.5 µM (top of the series),15.9% (inactive)
same,max response,[6]; [20],9.47%
same,max response,[6]; [21],28.5%
same,Potency,[10],inactive
COc1cc2occc2c2oc(=O)ccc12,Potency,[15],12.6 µM (active)
same,Potency,[12],inactive
same,Potency,[13],inactive
same,Potency,[14],inactive
same,outcome,[7],inactive
COc1ccc(NC(=O)N2CC3(CCN(C(=O)Oc4ccccc4)CC3)C2)cc1,Potency,[16],> 11.4 µM (inactive)
same,outcome,[1],inactive
same,"activity change, negative = inhibition",[17],3.27% (inactive)
same,Potency,[3],> 46 µM (inactive)
same,outcome,[4],inactive
same,Potency,[5],inactive
same,outcome,[7],inactive
O=C(Oc1ccccc1)N1CCC2(CCCN(Cc3nccs3)C2)CC1,outcome,[1],inactive
same,Potency,[18],inactive
same,Potency,[3],> 46 µM (inactive)
same,Potency,[5],inactive
same,Potency,[12],inactive
same,outcome,[7],inactive
C[C@@H](C(=O)O)c1ccc(-c2ccccc2)c(F)c1,"activity change, negative = inhibition",[6]; at 25.7 µM (top of the series),2.45% (inactive)
same,max response,[6]; [20],2.3%
same,max response,[6]; [21],1.21%
CN1C[C@H](C(=O)N[C@@]2(C)O[C@@]3(O)C4CCCN4C(=O)C(Cc4ccccc4)N3C2=O)C[C@H]2c3cccc4[nH]cc(c34)C[C@H]21 (some centres undefined),"activity change, negative = inhibition",[6]; at 57.5 µM (top of the series),12.3% (inactive)
same,max response,[6]; [20],8.55%
same,max response,[6]; [21],25.1%
C=C(C)C1Cc2c(ccc3c(=O)c4c(oc23)COc2cc(OC)c(OC)cc2-4)O1 (centres undefined),Potency,[13],inactive
same,Potency,[14],inactive
same,Potency,[10],inactive
same,outcome,[7],inactive
CCCC[N+]1(C)C2CC(OC(=O)C(CO)c3ccccc3)CC1C1OC12 (centres undefined),"activity change, negative = inhibition",[6]; at 57.5 µM (top of the series),-1.49% (inactive)
same,max response,[6]; [20],13.3%
same,max response,[6]; [21],13.7%
same,Potency,[8],inactive
same,outcome,[9],inactive
same,Potency,[10],inactive
same,Potency,[19],inactive
same,"activity, negative = inhibition",[11]; parasite line A,-8.81% (inactive)
same,"activity, negative = inhibition",[11]; parasite line B,-5.62% (inactive)
C=C1CC[C@H](O)C/C1=C/C=C1\CCC[C@]2(C)[C@H]1CC[C@H]2[C@@H](C)CCCC(C)C,"activity change, negative = inhibition",[6]; at 25.7 µM (top of the series),0.847% (inactive)
same,max response,[6]; [20],8.85%
same,max response,[6]; [21],12%
O=C(Oc1ccccc1)N1CCC2(CCN(Cc3nccs3)CC2)CC1,outcome,[1],inactive
same,Potency,[18],inactive
same,outcome,[2],inactive
same,Potency,[3],> 46 µM (inactive)
same,outcome,[4],inactive
same,Potency,[5],inactive
same,Potency,[15],inactive
same,Potency,[12],25.1 µM (active)
same,outcome,[7],inactive
COc1ccc(NC(=O)N2CC[C@@]3(CCCN(C(=O)Oc4ccccc4)C3)C2)cc1,outcome,[1],inactive
same,Potency,[18],inactive
same,"activity change, negative = inhibition",[17],4.32% (inactive)
same,Potency,[3],> 46 µM (inactive)
same,outcome,[4],inactive
same,Potency,[5],inactive
same,Potency,[12],inactive
same,outcome,[7],inactive
COc1cc(C2c3cc4c(cc3C(O)[C@H]3COC(=O)C23)OCO4)cc(OC)c1OC (some centres undefined),"activity change, negative = inhibition",[6]; at 57.5 µM (top of the series),6.7% (inactive) and 5.22% (inactive)
same,max response,[6]; [20],-4.29% and 22%
same,max response,[6]; [21],2.15% and 29.3%
